Measurements: PubChem BioAssay (NCATS)
Several values for one entry are separate records, joined by “and”; a condition that tells them apart may be missing. Equal entries are not always repeated. Results filed as inconclusive are left out. Unmarked numbers belong to inactive results. Calls follow the shape of the dose curve; as a rule, active = well fitted cell-killing curve with a large enough effect in the repeat runs; inconclusive = weak or mixed curves; inactive = flat fitted curve, though single readings scatter.
% is scaled to controls: 0 for no effect and ±100 for the full control effect.

Test: qHTS assay for small molecule agonists of the antioxidant response element (ARE) signaling pathway measured by Nrf2-dependant transcriptional activity - cell viability counter screen (AID 720653)
Conditions: ARE-bla HepG2 viability, CellTiter-Glo ATP luminescence, 16 h; hits give low values
Excerpt: National Center for Advancing Translational Sciences [NCATS] NIH Chemical Genomics Center [NCGC] U.S. Environmental Protection Agency [EPA] National Institutes of Environmental Health Sciences [NIEHS] National Toxicology Program [NTP] Assay Overview: Oxidative stress has been implicated in the pathogenesis of a variety of diseases ranging from cancer to neurodegeneration. The antioxidant response element (ARE) signaling pathway plays an important role in the amelioration of oxidative stress. The CellSensor ARE-bla HepG2 cell line (Invitrogen) can be used for analyzing the Nrf2/antioxidant response signaling pathway. Nrf2 (NF-E2-related factor 2) and Nrf1 are transcription factors that bind to AREs and activate these genes. The CellSensor ARE-bla HepG2 cell line contains a beta-lactamase reporter gene under control of the Antioxidant Response Element (ARE) stably integrated into HepG2 cells. The activation of the report gene under culture conditions can be detected by fluorescence intensity. The cytotoxicity of the compounds against the ARE-bla HepG2 cell line was quantified by measuring the intracellular ATP content.
Assay Protocol Summary: ARE-bla HepG2 cells were dispensed at 2,000 cells/5 ul/well in 1536-well black wall/clear bottom plates using a Multidrop Combi (ThermoFisher Scientific, Waltham, MA) dispenser. After the assay plates were incubated at 37C/5% CO2 for 5 hrs, 23 nL of compounds dissolved in DMSO, positive controls or DMSO only was transferred to the assay plate by a pintool work station (Kalypsys, San Diego, CA). The plates were incubated at 37C/5% CO2 for 16 hrs. After 1 uL of LiveBLAzer B/G FRET substrate was added using a Flying Reagent Dispenser (FRD) (Aurora Discovery, San Diego, CA), the assay plates were incubated at room temperature for 2 hrs. The fluorescence intensity was measured by an Envision (PerkinElmer, Shelton, CT) plate reader. Cell viability using CellTiter Glo viability assay (Promega, Madison, WI) was also measured by adding 4 ul/well of CellTiter-Glo reagent into the same assay plate using a FRD. After 30 min incubation at room temperature, the luminescence intensity in the plates was measured using a ViewLux (PerkinElmer) plate reader.
`CC(C)Br` showed a max response of -6.22%.
`CCC#N` gave a max response of 13.6%.
With `ClCCOCCCl` the max response was -1.62%.
`O=Cc1ccc(Cl)cc1Cl` showed a max response of 1.04%.
Work on `CC[N+](=O)[O-]` yielded a max response of 9.27%.
`Nc1cc(Cl)ccc1O` showed a max response of -22.1%.
`Clc1cc(Cl)c(Cl)c(Cl)c1` showed a max response of -5.74%.
In the case of `Nc1cc(Cl)cc(C(=O)O)c1Cl`, the max response is reported as -8.07% and -24.7%.
For `CCCBr`, the max response was -3.32%.
`N#CC(Br)Br` showed a max response of -8.42%.
In the case of `CCC[N+](=O)[O-]`, the max response is reported as -3.7%.
Work on `O=C(O)C(Br)Br` yielded a max response of -17.6%.
`C/C=C/C=O` gave a max response of -9.77%.
In the case of `O=C(Cl)OCc1ccccc1`, the max response is reported as 6.86%.
Compound `ClCCCCl` has a max response of 1.55%.
In the case of `CCCCCC[N+](=O)[O-]`, the max response is reported as 8%.
`COC(=O)c1ccccc1N` gave a max response of -7.9%.
`CN(C)c1ccc(N)cc1` showed a max response of -16.3%.
Compound `ClCCOCOCCCl` has a max response of -12.6%.
For `O=C(O)C(Br)CBr` (stereo not given), the max response was 0.981%.
With `Nc1ccc(Oc2ccc(N)cc2)cc1` the max response was -2.21% and -13%.
Work on `CN(C)C(=O)Cl` yielded a max response of -21%.
Compound `Brc1cccc(-c2ccccc2)c1` has a max response of -6.68%.
For `Brc1ccc(Oc2ccc(Br)cc2Br)c(Br)c1`, the max response was -0.481%.
`BrCCc1ccccc1` showed a max response of -7.12%.
With `CCCCCc1cc(O)cc(O)c1` the max response was 8.35%.
`Cc1cc(-c2cc(C)c(N)c(C)c2)cc(C)c1N` gave a max response of -5.77%.
`Nc1cccc(Cl)c1` showed a max response of 2.22%.
In the case of `Cc1ccc(N=C=O)cc1N=C=O`, the max response is reported as -4.8% and -0.784%.
For `Nc1ccc(-c2ccc(N)c(Cl)c2)cc1Cl`, the max response was -14% and -8.08%.
In the case of `CCCCCCCCCCCOC(=O)c1ccccc1C(=O)OCCCCCCCCCCC`, the max response is reported as 3.11%.
`CC(C)(COCC1CO1)COCC1CO1` (stereo not given) showed a max response of 1.11%.
For `[C-]1=CC=CC1.[C-]1=CC=CC1.[Cl-].[Cl-].[Ti+4]`, the max response was -7.58%.
For `C=CCCC#N`, the max response was -16.2%.
`CCN(N=O)C(N)=O` gave a max response of 1.02%.
For `Nc1ncc([N+](=O)[O-])s1`, the max response was 0.285%.
Compound `Oc1c(Cl)c(Cl)cc(Cl)c1Cl` has a max response of -2.21%.
`CC(C#N)CCC#N` (stereo not given) gave a max response of 0.528%.
Work on `CCC/C=N/O` yielded a max response of -12.8%.
With `CC(C)[C@]12CC(=O)[C@H](C)[C@H]1C2` the max response was -4.23% and -2.13%.
